The text below walks through data of PubChem BioAssay AID651644 (National Center for Advancing Translational Sciences (NCATS), 2012).

Hit rate of the full screen: of about 360,000 compounds, about 750 (0.21%) were called active. Roughly 2% stayed inconclusive and do not appear here. The sample holds actives, similar compounds and a random draw of the others, so the mix is not that of the screen. Values without a mark were called inactive. Calls come from the whole dose curve; as a rule, active = well fitted falling curve with a large enough effect; inconclusive = small, poorly fitted or top-dose-only effect; inactive = no such curve, though single readings can be large or run the other way.
% is set by controls: 0 for no effect and ±100 for the full control effect; potency is the fitted concentration of half-maximal effect.

A short description of the test: qHTS Assay for Inhibitors of the HIV-1 protein Vpr. Note: nearly all actives have a fitted effect of over 50% in size. The note with it: S. pombe RE007 Vpr strain, BacTiter-Glo ATP luminescence, 24 h; series mostly up to 92.2 µM; activity change, negative = less growth: at the top concentration. In outline: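 Fission yeast RE007 carrying one integrated HIV-1 vpr copy, seeded at OD 0.01 in PMG+AL medium with 23 nL pinned compound. Grown 24 h at 30 degrees; viability read by BacTiter-Glo luminescence after 5 min.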
For orientation: In qHTS, concentration-response curves come from the screen itself.
For `Cc1ccc(S(=O)(=O)N(c2cccc(C)c2)C2CCS(=O)(=O)C2)cc1` (stereo unspecified), the “activity change, negative = less growth” value is -5.48%. For `CCOC(=O)N1CCN(S(=O)(=O)c2cc(Br)cc3c2N(C(=O)C2CC2)CC3)CC1`, the “activity change, negative = less growth” value was -1.69%. On the same count and under the same terms, next, `CCC(Oc1ccccc1C)C(=O)Nc1ccc(S(=O)(=O)Nc2cc(C)on2)cc1` (stereo unspecified): -2.84%. With `CCOc1ccc(NCCC(=O)c2ccc3c(c2)OCO3)cc1`, the Potency is 31.6 µM (active).

In the case of `CCc1cccc(C)c1NS(=O)(=O)c1cc(Br)cnc1N`, the “activity change, negative = less growth” value is 4.12%. On the same count and under the same terms, next, `CCOc1ncccc1C(=O)Nc1ccc2c(c1)OCCO2`: 0.0868%. The same measure, in the same setting: next, `CC1=C(C(=O)Nc2ccccc2)S(=O)(=O)CCO1`: 14.7%. `CC(=O)c1cccc(-n2nnnc2SCC(=O)NNC(=O)C2CCCCC2)c1`: the “activity change, negative = less growth” value is 7.04%. Still for that read-out and setting: the same measure for `CN(C)C(CNC(=O)c1cc(Br)c(Br)s1)c1ccco1` (stereo unspecified): 3.37%; for `O=S(=O)(NCCS(=O)(=O)N1CCN(c2ccccc2)CC1)c1ccc(F)cc1`: -2.52%. As to `O=c1[nH][nH]c2c1[C@H](c1ccc(Cl)cc1)O[C@H](CCc1ccccc1)C2`, the “activity change, negative = less growth” value was -16.7%. Same read-out and setting: the same measure for `Cc1c(C(=O)OCC(=O)N(CCC#N)c2ccccc2)oc2c1ccc1ccccc12`: -3.92%; for `CC1Cc2ccccc2N1C(=O)c1cc2sccc2n1Cc1ccccc1` (stereo unspecified): 9.42%.

With `CC(NC(=O)COC(=O)c1ccc(Cl)cc1O)c1ccc(F)cc1` (stereo unspecified), the “activity change, negative = less growth” value is 14.6%. On the same count and under the same terms, next, `O=C(CN(CC1CCCO1)C(=O)CNS(=O)(=O)c1ccccc1)NCc1ccccc1` (stereo unspecified): 10.6%; `CCN(C(=O)COC(=O)/C=C/c1nc2ccccc2s1)C1CCS(=O)(=O)C1` (stereo unspecified): -22.5%; `CSCCC(NS(=O)(=O)c1ccc2c(c1)oc(=O)n2C)C(=O)NC1CCCc2ccccc21` (stereo unspecified): 5.96%.

On to `CCOC(=O)C1=C(c2ccc(OC)cc2)C(=O)c2ccccc2C1=O`, for which the Potency was 20 µM (active). In the case of `O=C(O)c1ccc(NN=CC2=C(N3CCOCC3)/C(=C/c3ccccc3)CC2)cc1`, the Potency is 35.5 µM (active). On to `CCOc1ccc(NC(=O)c2ccc(NC(=O)C3CCCO3)cc2)cc1` (stereo unspecified), for which the “activity change, negative = less growth” value was 2.63%. `CCCCc1c(O)nc2n(c1=O)CCS2`: the “activity change, negative = less growth” value is -2.61%. Still for that read-out and setting: the same measure for `CC1CCCN(CCCNC(=O)CN2C(=O)COc3ccc(S(=O)(=O)N4CCOCC4)cc32)C1` (stereo unspecified): -1.37%; for `COc1ccc(-c2ccc3c(c2)[C@@H]2C[C@H](N(C)S(=O)(=O)c4ccccc4)[C@H]([C@H](C)O)C(=O)N2CC3)cc1`: 0.603%. On the same count and under the same terms, next, `Cc1ccc(S(=O)(=O)NCCCn2ccnc2)cc1C(=O)NC(C)C`: 11.2%. Still for that read-out and setting: the same measure for `O=C1COc2ccc(C(=O)COC(=O)CCOc3ccccc3)cc2N1`: 2.66%.

For the compound `NC(=O)COC(=O)c1sc2cc(F)ccc2c1Cl`, the Potency is 25.1 µM (active). On to `O=C(NCC1CCCCC1)c1cc(S(=O)(=O)N2CCCCC2)ccc1N1CCOCC1`, for which the “activity change, negative = less growth” value is -20.1%. On to `O=C(CN1CCN(c2ncccn2)CC1)Nc1ccccc1C(F)(F)F`, for which the “activity change, negative = less growth” value is 3.69%. Turning to `O=C1CSC(=S)N1/N=C/c1ccc(O)c([N+](=O)[O-])c1`, the Potency is 28.2 µM (active).

As to `CCOc1ccc2[nH]c3nc(SCC(=O)NC4CCCC4)nnc3c2c1`, the “activity change, negative = less growth” value was 5.5%. Still for that read-out and setting: the same measure for `CN1CCN(C(=O)c2ccccc2NC(=O)COc2ccccc2Cl)CC1`: -2.68%.

For the compound `CC(C)(C)S(=O)N1Cc2cc(C(=O)NCCCN3CCOCC3)nc(-c3cccc(-c4cc5ccccc5o4)c3)c2[C@H]1CCO` (stereo partly specified), the “activity change, negative = less growth” value is -1.2%.

`CCOC(=O)c1ccc(N2C(=O)CC(N3CCC(C(=O)OCC)CC3)C2=O)cc1` (stereo unspecified): the Potency is 12.6 µM (active). Consider `CC(=O)Nc1ccc(/C=N/Nc2ccc(C(=O)c3c(C)cc4ccccn34)cc2[N+](=O)[O-])cc1`, for which the “activity change, negative = less growth” value was 5.89%. For `COc1ccc(N=Nc2c(-c3ccc(OC)cc3)[nH]oc2=O)cc1`, the “activity change, negative = less growth” value was -3.2%. As for `CCOc1ccc(C(=O)CCC(=O)NC2=NCCS2)cc1`, the “activity change, negative = less growth” value is -25.9%.

As to `CCOC(=O)C(Cc1ccc(N)cc1)N1C(=O)c2ccccc2C1=O` (stereo unspecified), the “activity change, negative = less growth” value is -18.5%. Turning to `CC1(C)Cc2c(sc(NC(=O)C(=O)N3CCOCC3)c2C#N)CO1`, the “activity change, negative = less growth” value was -3.12%. On to `O=[N+]([O-])c1ncc(Br)cc1Nc1ccccc1`, for which the “activity change, negative = less growth” value is -26.1%. As to `CCN(CC)S(=O)(=O)c1ccc(Cl)c(C(=O)NCCN2CCOCC2)c1`, the “activity change, negative = less growth” value was -8.37%. On the same count and under the same terms, the same measure for `CC1CCN(C(NC(=O)c2ccco2)C(=O)c2ccccc2)CC1` (stereo unspecified): 9.19%; for `COc1ccc(C(O)C(O)(C(=O)OC(C)C)c2ccc(C)cc2)cc1` (stereo unspecified): 2.24%.

Take `Cc1ccc(S(=O)(=O)NCC(=O)N(CC(=O)NC(C)(C)C)Cc2cccs2)cc1`: the “activity change, negative = less growth” value was 4.4%. On the same count and under the same terms, the same measure for `Cc1c(C(=O)NCCN(C)C)oc2ccc(S(=O)(=O)N3CCCC3)cc12`: -6.44%. The same measure, in the same setting: next, `Cc1ccc(C)c(OCCC(=O)OCC(=O)N2CCN(c3ccccc3)CC2)c1`: -7.5%; `COc1ccc(C2(C)NC(=O)N(CC(=O)c3ccc4c(c3)OCO4)C2=O)cc1` (stereo unspecified): 2.95%.
